The supplement of paper PMC9694430

Experiments:
Assay in all cases: thermal shift delta Tm vs DMSO control; higher = stronger stabilization (binding)
Details in all cases: 12.5 µM; protein concentration 2 µM
LOC_OS04G57630-cb004 = system: LOC_OS04G57630-cb004
Summary of the method: (§1)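 Compounds dissolved in DMSO were added to purified rice kinase domain constructs, which had been expressed in E. coli, for differential scanning fluorimetry. Each well held 19.5 μl of 2 μM kinase in 100 mM potassium phosphate pH 7.5, 150 mM NaCl, 10% glycerol and 5 × SYPRO Orange. Fluorescence was followed from 25°C to 95°C at a rate of 0.05°C/s. Shifts in Boltzmann-fitted melting temperature are triplicate means relative to DMSO-only protein.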

LOC_OS05G07850-cb002 = system: LOC_OS05G07850-cb002
Summary of the method: as §1

LOC_OS05G16824-cb004 = system: LOC_OS05G16824-cb004
Summary of the method: as §1

LOC_OS05G28520-cb001 = system: LOC_OS05G28520-cb001
Summary of the method: as §1

LOC_OS05G30820-cb001 = system: LOC_OS05G30820-cb001
Summary of the method: as §1

LOC_OS05G43570-cb004 = system: LOC_OS05G43570-cb004
Summary of the method: as §1

LOC_OS06G16330-cb003 = system: LOC_OS06G16330-cb003
Summary of the method: as §1

LOC_OS06G22820-cb001 = system: T1, LOC_OS06G22820-cb001
T1 sequence (whole entry): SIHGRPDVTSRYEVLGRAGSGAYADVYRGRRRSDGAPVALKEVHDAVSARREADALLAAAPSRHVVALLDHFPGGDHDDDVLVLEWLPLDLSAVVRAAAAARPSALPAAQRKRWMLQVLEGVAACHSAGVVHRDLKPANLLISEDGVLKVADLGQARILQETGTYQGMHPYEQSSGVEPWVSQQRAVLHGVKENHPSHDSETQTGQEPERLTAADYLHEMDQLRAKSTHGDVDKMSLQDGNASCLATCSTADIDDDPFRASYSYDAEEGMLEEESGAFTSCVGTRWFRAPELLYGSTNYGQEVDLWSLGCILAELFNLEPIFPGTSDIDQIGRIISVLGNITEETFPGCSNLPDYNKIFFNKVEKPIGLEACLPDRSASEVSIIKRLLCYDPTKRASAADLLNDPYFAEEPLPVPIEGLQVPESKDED
Summary of the method: as §1

LOC_OS07G06570-cb004 = system: LOC_OS07G06570-cb004
Summary of the method: as §1

LOC_OS07G07230-cb001 = system: LOC_OS07G07230-cb001
Summary of the method: as §1

Chain of LOC_OS06G16330-cb003 (as listed by the source): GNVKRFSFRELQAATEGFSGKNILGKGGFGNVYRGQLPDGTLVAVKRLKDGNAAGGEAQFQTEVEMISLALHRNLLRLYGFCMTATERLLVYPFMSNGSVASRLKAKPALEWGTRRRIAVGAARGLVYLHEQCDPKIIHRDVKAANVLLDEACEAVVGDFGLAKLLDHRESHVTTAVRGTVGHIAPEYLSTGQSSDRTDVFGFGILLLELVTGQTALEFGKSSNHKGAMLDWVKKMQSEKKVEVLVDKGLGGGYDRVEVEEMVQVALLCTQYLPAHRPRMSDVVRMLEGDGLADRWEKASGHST

SMILES	thermal shift delta Tm (LOC_OS04G57630-cb004) [°C]	thermal shift delta Tm (LOC_OS05G07850-cb002) [°C]	thermal shift delta Tm (LOC_OS05G16824-cb004) [°C]	thermal shift delta Tm (LOC_OS05G28520-cb001) [°C]	thermal shift delta Tm (LOC_OS05G30820-cb001) [°C]	thermal shift delta Tm (LOC_OS05G43570-cb004) [°C]	thermal shift delta Tm (LOC_OS06G16330-cb003) [°C]	thermal shift delta Tm (LOC_OS06G22820-cb001) [°C]	thermal shift delta Tm (LOC_OS07G06570-cb004) [°C]	thermal shift delta Tm (LOC_OS07G07230-cb001) [°C]
CN1CCC(CNc2ccc3ncc(-c4cccc(OC(F)(F)F)c4)n3n2)CC1 [SGI-1776 free base]	1.46	12	3.25	0.98	0.86	0.36	3.37	0.41	0.32	0.72
CCOc1cc(N2CCC(O)CC2)ccc1Nc1ncc2c(n1)N(C)c1ccccc1C(=O)N2C	-0.09	1.85	-1.07	0.32	0.48	0.23	0.05	0.49	1.48	0.47
Cc1cnc(Nc2ccc(OCCN3CCCC3)cc2)nc1Nc1cccc(S(=O)(=O)NC(C)(C)C)c1	1.75	8.73	6.93	0.76	0.92	0.64	4.38	0.29	0.27	0.07
CN1CCN(c2ccc3nc(-c4c(N)c5c(F)cccc5[nH]c4=O)[nH]c3c2)CC1 [Dovitinib (TKI258) Lactate]	4.11	8.85	14.8	1.89	1.87	0.71	8.12	0.62	1.96	0.72
Cc1ccc(Nc2nccc(N(C)c3ccc4c(C)n(C)nc4c3)n2)cc1S(N)(=O)=O	0.96	8.97	4.72	0.97	0.39	1.48	3.83	0.9	1.14	0.54
O=C(NOC[C@H](O)CO)c1ccc(F)c(F)c1Nc1ccc(I)cc1F	-0.16	-0.38	0.88	0.62	0.37	1.5	0.23	1.03	1.11	0.26
O=c1cc(N2CCOCC2)oc2c(-c3ccc4c(c3)OCCO4)csc12	0.03	6	1.81	-0.12	0.24	0.13	0.18	0.4	1.45	0.63
CCn1c(=O)c(-c2cc[nH]n2)cc2c(C)nc(N)nc21	0.11	3	-1.71	0.22	0.35	-0.07	0.86	0.06	0.51	0.61
Fc1ccc2[nH]ccc2c1-c1nc(N2CCOCC2)c2sc(CN3CCN(CC4CC4)CC3)cc2n1	-0.15	2.07	-1.52	0.19	0.44	0.12	-0.11	0.53	0.96	0.95
CNC(=O)c1ccc(-c2cnc3ncc(Cc4ccc5ncccc5c4)n3n2)cc1F	0.55	0.67	-1.29	0.04	0.18	0.63	-2.08	0.46	1.26	0.89
O=c1c(O)c(-c2cc(O)c(O)c(O)c2)oc2cc(O)cc(O)c12 [Myricetin]	0.92	4.43	1.57	0.55	0.97	1.55	6.62	1.33	-1.03	0.47
CCCS(=O)(=O)Nc1ccc(F)c(C(=O)c2c[nH]c3ncc(Cl)cc23)c1F	0.51	5.57	2.36	1.71	0.75	0.29	1.64	0.42	0.7	-0.02
O=c1sn(-c2cccc3ccccc23)c(=O)n1Cc1ccccc1 [Tideglusib]	-0.25	-3.79	-13.5	0.99	0.39	0.01	0.99	0.6	1	0.27
CN1CCN(Cc2ccc(-c3cnc4[nH]cc(-c5ccc6[nH]ccc6c5)c4c3)cc2)CC1	11.1	15.3	11.2	2.09	1.88	1.74	13.7	0.7	1.92	0.61
COc1cc(C(=O)N2CCC(N3CCN(C)CC3)CC2)ccc1Nc1ncc2c(n1)N(C)c1ccccc1C(=O)N2C	0.47	4.15	-2.69	0.06	0.42	-1.79	0.93	0.32	0.88	0.74
CC(C)Oc1ccc(-c2nn([C@@H](C)c3oc4ccc(F)cc4c(=O)c3-c3cccc(F)c3)c3ncnc(N)c23)cc1F	0.05	-1	-4.89	0.51	0.43	0.51	0.01	0.62	1.08	-0.07
COc1cc2ncnc(Oc3ccc(CC(=O)Nc4cnn(C(C)C)c4)cc3)c2cc1OC	1.78	8.95	0.86	0.43	0.37	-0.02	0.82	0.41	1.54	0.45
Nc1ccc(-c2ccc3ncc4ccc(=O)n(-c5cccc(C(F)(F)F)c5)c4c3c2)cn1 [Torin 2]	0.09	9.25	2.46	0.76	0.48	0.35	2.11	0.56	1.44	0.3
NC(=O)c1ncn([C@@H]2O[C@H](CO)[C@@H](O)[C@H]2O)c1N [AICAR (Acadesine)]	0.05	0.57	-1.12	-0.02	0.45	0.5	0.02	0.92	1.07	-0.25
